Source: PubChem BioAssay (National Center for Advancing Translational Sciences (NCATS))
The list is not random: actives were taken first. Their share in the collection is about 11%.
NS1 inh = blocks influenza NS1 protein function; 270,000 tested, 0.4% active; Potency, µM (top dose mostly 46.1 µM), without a hit: at the top dose activity, positive = more growth; calls by dose curve; note: actives are rising curves; nearly all actives have a fitted effect of over 50% in size
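A cell-based growth assay was used: compounds that relieve NS1-induced slow growth of budding yeast raise OD600. Assay medium was yeast nitrogen base with ammonium sulphate and -URA supplement, pH 6.0, with 2% galactose.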
AMA1-RON2 inh = inhibitors of Plasmodium falciparum AMA1-RON2 interaction. AlphaScreen AMA1-biotinylated RON2 peptide binding. Potency, µM (titrated, usually from 58.2 µM), without a hit: at the highest dose activity change, negative = inhibition, usual class: inhibitors. 360,000 tested, 0.2% active;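 note: 0% = vehicle wells and -100% = peptide control; nearly all actives have a fitted effect of over 45% in size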
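AMA1 (3D7) with his tag at 25 nM final met compounds first, then biotinylated RON2 peptide at 25 nM; detection used donor plus acceptor beads, 10 µg/mL apiece, read by AlphaScreen after 30 min at room temperature.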
Pf growth 48h = inhibits P. falciparum growth in the first generation, 48 h | P. falciparum luciferase growth in erythrocytes, 48 h | Potency, µM (doses to about 28.7 µM), for the others: at the highest dose activity change, negative = inhibition, hits mostly inhibitors | 310,000 tested, 5.9% active | AID 504832; note: % is set by controls: 0 for no effect and ±100 for the full control effect
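Read-out is firefly luciferase luminescence from an integrated reporter in P. falciparum, so falling signal marks reduced parasite growth. Infected erythrocytes were at 2% hematocrit and 0.1% parasitemia (final) in Albumax-supplemented RPMI 1640.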
Pf growth 96h = P. falciparum growth inhibition at 96 hours. Potency, µM (series often up to 28.7 µM), without a hit: at the highest dose activity change, negative = inhibition, usual class: inhibitors. 320,000 tested, 6.9% active. P. falciparum luciferase reporter growth, 96 h. AID 504834; note: % is set by controls: 0 for no effect and ±100 for the full control effect
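Erythrocytes infected with luciferase-expressing P. falciparum were dispensed at 2% hematocrit and 0.05% parasitemia (final), then incubated with compounds 96 hours at 37 C in 5% CO2. Luminescence after detection reagent addition reported growth.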
Sm TGR block = S. mansoni TGR enzyme inhibition | Potency, µM (highest dose often 114 µM), for the others: top-dose activity change, negative = inhibition, most hits filed as inhibitors | 360,000 tested, 3% active | purified TGR, DTNB reduction, TNB absorbance 405 nm | Q962Y6; note: % is set by controls: 0 for no effect and ±100 for the full control effect; nearly all actives have a fitted effect of over 60% in size
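TGR 20 nM + NADPH 100 uM (dispensed conc.), cpd preinc 15 min RT; start with NADPH (500 uM addition) then DTNB (15 mM addition). Kinetic TNB absorbance, 405 nm filter. Four-parameter Hill fit across titration.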
* marks the source's active call; other numbers are inactive results; i = inactive; u = inconclusive; x = no result given; [ ] = remark or other dose. Unless noted, calls come from the whole dose curve; as a rule, active = well fitted curve in the direction sought with a large enough effect; inconclusive = small, poorly fitted or top-dose-only effect, or another doubt; inactive = no such curve, though single readings can be large; an effect the other way counts as inactive or inconclusive. Potency is the fitted concentration of half-maximal effect.

SMILES	NS1 inh	AMA1-RON2 inh	Pf growth 48h	Pf growth 96h	Sm TGR block
O=C(COc1cccc2cccnc12)Nc1cccc(S(=O)(=O)N2CCCC2)c1	x	70.8%	10.4µM*	u	-8.6%
CCn1cc(C=C2C(=O)N(C)C(=O)N(C)C2=O)c2ccccc21	5.1%	-9.0%	-29.7%	0.117µM*	-26.8%
Cc1cccc(C)c1NC(=O)CC12CCCN1CCC2	x	x	-9.2%	6.01µM*	x
COc1ccc(CNC(=O)CCNS(=O)(=O)c2ccc3c(c2)oc(=O)n3C)cc1	-0.2%	13.0%	-3.2%	11.7µM*	4.0%
CCCCCCCCCCCCCCCC(=O)Nc1ccn(C2OC(CO)C(O)C2O)c(=O)n1 (stereo not given)	x	-5.5%	x	x	x
CCc1cccc(C)c1NC(=O)CCn1nc(C)c2c(C)n(-c3ccccc3)nc2c1=O	x	x	x	x	1.5%
Nc1ccc2c(c1)OCCOCCOCCOCCOCCO2	x	28.7%	188.2%	5.86µM*	-9.7%
Cc1ccccc1C(=O)OCCN1CCOCC1	11.7%	3.8%	8.7%	8.28µM*	5.2%
CSc1nc(N)c2c3c(sc2n1)COC(C(C)C)C3 (stereo not given)	-2.3%	3.0%	x	5.22µM*	-21.5%
COc1ccc(-n2c(/C=C(\C)O)nc(=O)c3c(C)cc(C)nc32)cc1	-11.1%	18.2%	0.828µM*	x	7.0%
CCOc1ccc(CCNC(=O)c2ccc3[nH]c(C)c(C)c3c2)cc1	x	x	x	x	4.2%
COCCn1c(C(=O)N2CCCC2)cc2c1C[C@H]1CN(C(=O)c3ccccc3)[C@@](Cc3ccc(F)cc3)(C(=O)OC)[C@@H]21	-28.1%	-2.3%	1.65µM*	4.65µM*	-8.7%
CC(=O)C1=C(O)C(=O)N(c2ccc(Br)cn2)C1c1ccc(Br)cc1 (stereo not given)	4.8%	-9.8%	13.4%	5.5%	-12.4%
Oc1cc(-n2cccn2)c(O)cc1-n1cccn1	-50.0%	67.2%	8.2%	-1.5%	3.55µM*
O=C(NCc1ccncc1)[C@@H]1CCCN1C(=O)[C@@H]1CCCN1C(=O)c1ccccc1Cl	x	-9.8%	x	x	x
CCOc1ccc(NC(=O)CN2C(=O)NC(C)(c3ccc(OC(F)F)cc3)C2=O)cc1 (stereo not given)	-4.2%	-16.7%	1.04µM*	u	u
COc1nccnc1NS(=O)(=O)c1ccc(NC(=S)NC(=O)c2ccccc2F)cc1	15.6%	1.8%	-20.6%	97.8%	u
CC1=C(C(=O)Nc2ccc(C)cc2C)C(c2ccc(C(C)C)cc2)n2nc(C(F)(F)F)nc2N1 (stereo not given)	x	x	x	x	-0.3%
CCNc1nc(Oc2ccc(=O)n(-c3ccccc3)n2)nc(N2CCOCC2)n1	-3.8%	4.7%	-3.3%	u	-21.5%
CCn1cc(C(=O)NCC(C)C)c(=O)c2cc(F)c(N3CCN(C)CC3)cc21	2.2%	14.5%	-9.3%	-17.6%	-2.4%
CCNC(=O)COC(=O)CCNC(=O)c1ccc(Cl)cc1	-3.2%	-7.2%	34.9%	0.0%	1.1%
O=C(OCCN1CCOCC1)c1ccccc1Cl	x	4.9%	x	x	x
COc1cccc(C(=O)N2CCN(C(=O)C3CC3)CC2)c1	7.3%	-2.2%	9.9%	11.7µM*	2.3%
COc1ccc(-c2ncncc2-c2ccc(Cl)cc2)c(O)c1	-7.1%	-1.1%	8.28µM*	7.38µM*	3.2%
Cc1cc(NC(=O)c2cccc(S(=O)(=O)N3c4ccccc4CC3C)c2)no1 (stereo not given)	u	3.2%	3.29µM*	5.22µM*	11.0%
SMILES	NS1 inh	AMA1-RON2 inh	Pf growth 48h	Pf growth 96h	Sm TGR block
COc1ccc(C)c2sc(N(CCCN(C)C)C(=O)c3ccc4c(c3)OCCO4)nc12	x	-1.4%	9.28µM*	8.28µM*	-12.8%
CCCCN(CC)C(=S)Nc1ccc2nc(N3CCN(C)CC3)cc(C)c2c1	-7.6%	-1.0%	u	8.9%	2.8%
COc1ccc(-n2c(C)nn(C)c2=O)cc1	-2.2%	3.0%	18.0%	u	1.9%
COc1ccc(-c2c(C(C)=O)c(C)n(C)c2C)cc1	5.4%	-15.2%	25.2%	11.7µM*	-7.9%
CCCCn1cc(S(=O)(=O)c2cc(C)ccc2C)c(=O)c2cc(F)c(F)cc21	x	x	x	x	-0.9%
COc1ccccc1NS(=O)(=O)c1cccc(NC(=O)c2cc3ccccc3oc2=O)c1	10.6%	-1.1%	40.0%	0.0%	28.7%
CCn1cc(C(=O)O)c(=O)c2cc(F)c(N3CCN(C(=S)NC(=O)c4ccccc4F)CC3)cc21	1.8%	44.9%	4.15µM*	6.57µM*	-7.7%
Nc1nc(N)c(CCCCc2ccccc2)c(N)n1	-8.3%	x	x	x	x
O=C(COC(=O)/C=C/c1ccco1)NCc1ccc(Cl)cc1Cl	x	-7.4%	x	x	x
COc1nccnc1NS(=O)(=O)c1ccc(NC(=S)NC(=O)c2ccc(F)cc2)cc1	11.1%	-10.1%	16.6%	54.0%	44.7µM*
CCCN(CCC)C(=O)CC(c1ccccc1)c1ccc(C)cc1O (stereo not given)	-5.6%	5.7%	x	u	8.8%
COc1ccc(NC(=O)CSC2=Nc3ccccc3C3=NC(CC(=O)NCc4ccc(F)cc4)C(=O)N23)cc1 (stereo not given)	x	x	x	x	10.1%
O=C1NC(=Nc2ccc(O)cc2)S/C1=C/c1ccco1	x	1.9%	-1.6%	u	25.1µM*
CC(n1cnnn1)C12CC3CC(CC(C3)C1)C2 (stereo not given)	0.0%	10.9%	u	1.65µM*	7.5%
CCOC(=O)c1c(C)[nH]c(C2=NNC(=Nc3ccc(OCC)cc3)SC2)c1C	7.8%	-20.6%	u	14.7µM*	-16.3%
COC(=O)[C@@]1(Cc2ccc(F)cc2)[C@H]2c3cc(C(=O)N4CCCC4)n(Cc4ccccc4)c3C[C@H]2CN1C(=O)c1ccccc1	x	-19.8%	x	x	x
N#CC(C#N)=NNc1ccc([N+](=O)[O-])cc1	-70.1%	-8.0%	u	u	25.1µM*
CC(=O)OC1CC(C)N(C(=O)c2ccccc2)c2ccc(C)cc21 (stereo not given)	-6.1%	-10.9%	59.0%	x	4.7%
COc1cccc(NC(=O)CN(C)C(=O)Cn2c(=O)oc3ccccc32)c1	x	17.8%	-19.2%	u	1.1%
Cc1cc(C(=O)NCCc2ccc(Cl)cc2)c2ccccc2n1	-27.4%	-4.2%	26.3%	20.2%	-8.9%
CCOc1ccc(-c2nnc(SCC(=O)Oc3ccccc3)o2)cc1	x	x	x	x	-10.1%
NS(=O)(=O)c1ccc(NS(=O)(=O)c2ccc(C3CNC(=O)C3)cc2)cc1 (stereo not given)	17.5%	-14.0%	17.8%	-8.2%	4.1%
COC(=O)c1cc(S(=O)(=O)NCc2ccccc2Cl)c[nH]1	6.0%	-8.5%	31.9%	2.62µM*	-20.0%
O=C(COC(=O)/C=C/c1ccco1)NCCc1ccccc1	x	3.3%	24.2%	30.3%	22.4µM*
CCOC(=O)N1CCN(Cc2nc3ccc([N+](=O)[O-])cc3c(=O)n2-c2ccccc2F)CC1	2.6%	-0.9%	u	39.2%	-21.4%
CCCCN1CCCc2cc(CN(CCCN3CCOCC3)C(=O)Nc3ccc(CC)cc3)ccc21	x	x	x	x	-22.0%
